Here are results for seven molecules from PubChem BioAssay (Tox21).

Where “and” joins values, the source holds several entries; their conditions need not be identical. Equal entries are not always repeated. Results filed as inconclusive are left out. Calls of active or inactive are those of the source. Unless noted, calls come from the whole dose curve.

Assay [1] can be described thus: Nuclear factor erythroid 2-related factor 2/antioxidant responsive element (Nrf2/ARE) small molecule agonists: qHTS cell viability counter screen in human keratinocytes (AID 1919968; active = well fitted curve in the direction sought with a large enough effect in the repeat runs; an effect the other way counts as inactive or inconclusive; note: nearly all actives have a fitted effect of over 55% in size). The essentials: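 Cells of the KeratinoSens line were plated at 1,500 per well and left for 5 h before compound transfer from DMSO stocks. After a 23 h incubation (37 C, 5% CO2), CellTiter-Fluor was added. Signal was taken as fluorescence intensity 1 h later.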
(Quantitative high-throughput screening tests each substance at several concentrations.)

Assay [2] is described as follows: Nuclear factor erythroid 2-related factor 2/antioxidant responsive element (Nrf2/ARE) small molecule agonists: luciferase reporter gene qHTS assay in human keratinocytes (AID 1919969). Note: nearly all actives have a fitted effect of over 35% in size.
The target in assay [3] is Gonadotropin-releasing hormone receptor (Homo sapiens) (UniProt P30968). The assay is described as follows: Human gonadotropin-releasing hormone receptor (GnRHR) small molecule agonists, calcium flux assay in GnRHR-HEK293 cells (AID 1920063). Note: nearly all actives have a fitted effect of over 35% in size. The essentials:
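Compounds dissolved in DMSO are pin-transferred onto dye-loaded GnRHR-HEK293 cells, which were seeded 18 h before at 37 C/5% CO2. Calcium signal is read as fluorescence intensity at 1 s intervals for 3 min.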
(In general: Calcium flux is commonly read through the fluorescence of an indicator in the cells.)

The target in assay [4] is KiSS-1 receptor (Homo sapiens) (UniProt Q969F8). The assay can be described thus: Human kisspeptin (KISS1R) small molecule agonists, calcium flux assay in KISS1R-HEK293 cells (AID 1920064; active = well fitted curve in the direction sought with a large enough effect in the repeat runs; an effect the other way counts as inactive or inconclusive). The essentials: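 Cell line: HEK293, stable human KISS1R. Dye loading 1 h at 37 C after 18 h culture. Read: kinetic fluorescence, 480/540 nm, 3 min at 1 s intervals.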
Assay [5] in a line: G protein-coupled receptor (GPCR) small molecule agonists, calcium flux assay: HEK293 wild type cell line counter screen (AID 1920065). The essentials:
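Tox21 10K compounds, 15 concentrations each in triplicate, pin-transferred in DMSO onto dye-loaded cells; kinetic read at 480/540 nm for 3 min, 1 s intervals.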

The nature of assay [6]: p53 small molecule agonists, cell-based qHTS assay with human liver microsomes (AID 1963577).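 Note: p53 response element beta-lactamase reporter cells with liver microsomes plus NADPH.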 The essentials: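 p53RE-bla cells; 5 h settle, 37 C/5% CO2; cpd + HLM 0.5 mg/mL + NADPH 0.5 mg/mL (final); 16 h 37 C; LiveBLAzer 2 h RT dark; fluorescence readout.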
Assay [7] is described as follows: p53 small molecule agonists, cell-based qHTS assay with rat liver microsomes (AID 1963578). The essentials: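 Rat liver microsome activation: microsomes 0.5 mg/mL, NADPH 0.5 mg/mL final; p53RE-bla cells, 16 h 37 C; LiveBLAzer readout, 2 h RT dark.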
Assay [8] in a line: p53 small molecule agonists, cell-based qHTS assay with human liver microsomes: qHTS cell viability counter screen (AID 1963579). Note: nearly all actives have a fitted effect of over 45% in size. The essentials:
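Luminescent CellTiter-Glo read-out, 30 min at room temperature, gauged cytotoxicity in p53RE-bla cells exposed 16 h at 37 C to DMSO-dissolved compounds with metabolic activation by human liver microsomes and NADPH, each 0.5 mg/mL final.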

Assay [9] in a line: p53 small molecule agonists, cell-based qHTS assay with rat liver microsomes: qHTS cell viability counter screen (AID 1963580). Note: nearly all actives have a fitted effect of over 45% in size. The essentials:
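Counter screen for cytotoxicity under metabolic activation: rat liver microsomes and NADPH, 0.5 mg/mL final each, added with compounds to p53RE-bla HCT-116 cells; 16 h at 37 C, then ATP luminescence read.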

Assay [10] can be described thus: p53 small molecule agonists, cell-based qHTS assay: qHTS cell viability counter screen (AID 1963581). Note: nearly all actives have a fitted effect of over 45% in size. The essentials: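 ATP content measured by luminescence in HCT-116 p53RE-bla cells treated 16 h at 37 C, same wells as the reporter screen.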
A short description of assay [11]: p53 small molecule agonists, cell-based qHTS assay (AID 1963582; active = well fitted activation curve with a large enough effect in the signal ratio in the repeat runs, not every such curve was filed as active; the % refers to the signal ratio). The essentials:
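16 h compound exposure (37 C) of p53 response element–bla cells, preceded by 5 h recovery at 37 C/5% CO2; read-out via LiveBLAzer B/G FRET substrate, 2 h RT, fluorescence intensity.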

For assay [12], the target named is 5-hydroxytryptamine receptor 2A (Homo sapiens) (UniProt P28223). The assay can be described thus: 5-hydroxytryptamine receptor 2A (HTR2A) small molecule antagonists, cell-based qHTS assay (AID 1963586). Note: nearly all actives have a fitted effect of over 45% in size. The essentials:
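CHO cells stably expressing human HTR2A were plated for 18 h at 37 C, then loaded with calcium dye for 1 h. Compounds were preincubated 5 min at room temperature before DOI (4 nM solution) was added. Kinetic fluorescence was read for 3 min.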

Assay [13] has the same target. The assay can be described thus: 5-hydroxytryptamine receptor 2A (HTR2A) small molecule agonists, cell-based qHTS assay (AID 1963587). Note: nearly all actives have a fitted effect of over 30% in size. The essentials:
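HTR2A-CHO cells, plated 18 h at 37 C/5% CO2, dye-loaded 1 h at 37 C; compounds in DMSO added by pin tool (agonist mode). Intracellular calcium flux read as kinetic fluorescence on FDSS over 2 min at 1 s intervals.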

For assay [14], the target named is Muscarinic acetylcholine receptor M1 (Homo sapiens) (UniProt P11229). The assay can be described thus: Cholinergic receptor muscarinic 1 (CHRM1) small molecule agonists, cell-based qHTS assay (AID 1963589). Note: nearly all actives have a fitted effect of over 35% in size. The essentials: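 Homogeneous fluorescence calcium flux, agonist mode. Human M1-expressing CHO cells; compound dosed at 15 concentrations, three independent runs; signal sampled every 1 sec.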

Assay [15] in a line: cAMP Responsive Elements (CRE) small molecule agonists, cell-based qHTS assay (AID 1963590). The essentials:
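HEK 293T cells stably bearing CRE-bla were plated at 2,000 cells per well and rested 18 h. Compounds, positive controls or DMSO were added for 3 h at 37 C. LiveBLAzer B/G substrate was then loaded for 2 h at room temperature.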

Assay [16] is described as follows: cAMP Responsive Elements (CRE) small molecule antagonists, cell-based qHTS assay (AID 1963591; active = well fitted inhibition curve with a large enough effect in the signal ratio in the repeat runs, not every such curve was filed as active; the % refers to the signal ratio). The essentials: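 First, CRE-bla HEK293T cells settled 18 h at 37 C. Next, compound and 0.25 uM final NKH477 were applied for 3 h. Last, LiveBLAzer B/G substrate was loaded for 2 h at room temperature.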
Assay [17] deals with Beta-2 adrenergic receptor (Homo sapiens) (UniProt P07550). The assay is described as follows: Adrenergic beta2 receptor (ADRB2) small molecule antagonists, cell-based qHTS assay (AID 1963592). Note: series mostly up to about 92 µM; nearly all actives have a fitted effect of over 50% in size. The essentials:
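Assay format: CHO-ADRB2 cells, 18-20hr seeding at 37C/5% CO2, then compound plus 1nM isoproterenol agonist mix for 0.5hr RT. Homogeneous time-resolved fluorescence cAMP detection after 1hr, expressed as 665/615 nm ratio.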

For assay [18], the target named is D(2) dopamine receptor (Homo sapiens) (UniProt P14416). The assay can be described thus: Dopamine D2 receptor (DRD2) small molecule agonists, cell-based qHTS assay (AID 1963594). Note: nearly all actives have a fitted effect of over 35% in size. The essentials: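 HEK293 cells stably expressing DRD2 were cultured 24 h at 37 C, then given Ro20-1724 (0.1 mM final) and compounds for 10 min at room temperature. NKH477 (200nM) was then added for 30 min. cAMP was read by HTRF.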

The target is the same in assay [19]. The assay is described as follows: Dopamine D2 receptor (DRD2) small molecule antagonists, cell-based qHTS assay (AID 1963595; active = well fitted inhibition curve with a large enough effect in the signal ratio in the repeat runs, with a control signal flat; the % refers to the signal ratio). The essentials:
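HEK293 cells stably expressing DRD2 were preincubated with 0.1 mM Ro20-1724, then with compound for 10 min at room temperature. Cells were stimulated with 200 nM NKH477 plus 12 nM quinpirole for 30 min, and cAMP was read by HTRF.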

For assay [20], the target named is Muscarinic acetylcholine receptor M1 (Homo sapiens) (UniProt P11229). The assay can be described thus: Cholinergic receptor muscarinic 1 (CHRM1) small molecule antagonists, cell-based qHTS assay (AID 1963588). Note: nearly all actives have a fitted effect of over 40% in size. Note: potency is the fitted concentration of half-maximal effect. The essentials: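 Compounds were tested at 15 concentrations in three independent runs. Dye-loaded CHRM1-CHO cells were exposed 5 min at room temperature before stimulation by acetylcholine added at 50nM. Intracellular calcium was read kinetically on FDSS for 3 min.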

Chain of Gonadotropin-releasing hormone receptor (Homo sapiens) (P30968 whole entry, looked up): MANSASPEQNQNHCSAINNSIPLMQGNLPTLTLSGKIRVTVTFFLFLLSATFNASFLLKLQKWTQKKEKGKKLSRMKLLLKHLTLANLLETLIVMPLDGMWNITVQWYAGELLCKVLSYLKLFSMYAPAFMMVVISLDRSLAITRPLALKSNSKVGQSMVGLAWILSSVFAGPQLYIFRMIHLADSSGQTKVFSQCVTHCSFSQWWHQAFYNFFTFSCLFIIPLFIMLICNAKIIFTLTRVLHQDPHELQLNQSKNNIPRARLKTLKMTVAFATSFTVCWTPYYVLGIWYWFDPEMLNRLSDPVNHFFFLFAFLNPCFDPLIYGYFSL
Chain of Beta-2 adrenergic receptor (Homo sapiens) (P07550 whole entry, looked up): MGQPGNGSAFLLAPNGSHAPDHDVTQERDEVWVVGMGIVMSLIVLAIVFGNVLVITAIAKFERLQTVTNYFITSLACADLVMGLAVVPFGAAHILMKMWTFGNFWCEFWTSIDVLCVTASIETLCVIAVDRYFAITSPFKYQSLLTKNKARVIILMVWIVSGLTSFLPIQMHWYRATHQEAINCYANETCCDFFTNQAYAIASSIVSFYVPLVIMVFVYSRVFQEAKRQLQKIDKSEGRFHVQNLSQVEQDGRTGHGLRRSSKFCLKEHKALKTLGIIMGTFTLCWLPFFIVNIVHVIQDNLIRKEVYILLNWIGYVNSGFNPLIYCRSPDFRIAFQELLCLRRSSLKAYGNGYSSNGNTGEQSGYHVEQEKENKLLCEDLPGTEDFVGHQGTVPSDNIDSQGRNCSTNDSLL
Chain of 5-hydroxytryptamine receptor 2A (Homo sapiens) (P28223 whole entry, looked up): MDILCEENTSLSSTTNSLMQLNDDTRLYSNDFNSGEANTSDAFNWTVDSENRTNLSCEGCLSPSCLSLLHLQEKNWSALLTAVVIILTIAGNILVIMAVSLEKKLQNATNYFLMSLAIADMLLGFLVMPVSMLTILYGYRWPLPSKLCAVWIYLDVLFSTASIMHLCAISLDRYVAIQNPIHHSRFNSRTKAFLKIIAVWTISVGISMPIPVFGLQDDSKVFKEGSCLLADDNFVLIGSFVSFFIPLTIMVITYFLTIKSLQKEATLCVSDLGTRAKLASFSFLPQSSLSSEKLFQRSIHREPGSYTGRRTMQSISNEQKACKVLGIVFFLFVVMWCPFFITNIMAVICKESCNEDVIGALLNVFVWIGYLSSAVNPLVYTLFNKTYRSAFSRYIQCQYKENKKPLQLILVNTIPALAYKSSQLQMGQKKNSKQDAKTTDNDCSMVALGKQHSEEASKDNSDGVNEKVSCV
Chain of D(2) dopamine receptor (Homo sapiens) (P14416 whole entry, looked up): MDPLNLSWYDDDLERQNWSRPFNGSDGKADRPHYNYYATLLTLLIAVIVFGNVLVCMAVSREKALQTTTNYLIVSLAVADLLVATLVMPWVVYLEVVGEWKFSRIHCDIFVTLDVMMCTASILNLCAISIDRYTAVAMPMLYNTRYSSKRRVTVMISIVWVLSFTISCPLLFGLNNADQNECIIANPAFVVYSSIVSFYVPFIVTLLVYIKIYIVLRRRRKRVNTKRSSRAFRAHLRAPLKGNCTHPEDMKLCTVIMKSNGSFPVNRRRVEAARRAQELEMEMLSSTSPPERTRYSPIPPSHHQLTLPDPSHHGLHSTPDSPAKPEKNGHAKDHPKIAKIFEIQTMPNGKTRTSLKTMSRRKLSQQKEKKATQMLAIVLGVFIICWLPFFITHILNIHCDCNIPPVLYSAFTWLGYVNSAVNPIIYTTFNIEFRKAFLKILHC
Chain of KiSS-1 receptor (Homo sapiens) (Q969F8 whole entry, looked up): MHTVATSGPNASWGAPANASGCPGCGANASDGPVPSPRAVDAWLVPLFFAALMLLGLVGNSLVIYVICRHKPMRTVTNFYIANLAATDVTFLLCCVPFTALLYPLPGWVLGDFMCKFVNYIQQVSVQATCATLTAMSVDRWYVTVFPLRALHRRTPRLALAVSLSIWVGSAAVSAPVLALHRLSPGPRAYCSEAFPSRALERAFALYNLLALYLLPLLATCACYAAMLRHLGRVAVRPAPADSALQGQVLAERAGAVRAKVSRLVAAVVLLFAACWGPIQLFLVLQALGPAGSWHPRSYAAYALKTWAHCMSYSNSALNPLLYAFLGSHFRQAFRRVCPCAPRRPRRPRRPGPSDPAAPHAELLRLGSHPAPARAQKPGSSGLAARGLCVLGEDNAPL
Chain of Muscarinic acetylcholine receptor M1 (Homo sapiens) (P11229 whole entry, looked up): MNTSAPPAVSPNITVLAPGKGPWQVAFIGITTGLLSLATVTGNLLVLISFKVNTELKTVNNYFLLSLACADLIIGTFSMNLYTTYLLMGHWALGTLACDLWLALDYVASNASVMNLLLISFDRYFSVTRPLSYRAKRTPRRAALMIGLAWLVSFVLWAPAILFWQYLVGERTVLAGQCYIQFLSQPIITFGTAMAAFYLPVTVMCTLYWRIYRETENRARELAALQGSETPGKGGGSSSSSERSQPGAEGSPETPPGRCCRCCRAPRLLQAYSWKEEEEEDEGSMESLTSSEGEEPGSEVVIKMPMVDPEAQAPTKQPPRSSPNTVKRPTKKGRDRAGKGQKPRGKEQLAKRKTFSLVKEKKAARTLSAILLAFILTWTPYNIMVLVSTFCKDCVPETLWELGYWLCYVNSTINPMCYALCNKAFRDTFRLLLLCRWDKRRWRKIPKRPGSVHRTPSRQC

For `ClCC(Cl)CCl`, the Potency entry in [1], in assay [2], in assay [3], in assay [4], in assay [5] and in assay [6] was “inactive” each time. The Potency entry in assay [7], in assay [8], in assay [9], in [10], in assay [11] and in assay [12] was “inactive” throughout. In addition, the Potency result in assay [13], in assay [14], in [15], in [16], in assay [17] and in [18] was “inactive” each time. For the same molecule, the Potency result in assay [19] is “inactive”.
For `Cc1cccc(C)c1NC(=O)CN1CCCC1=O`, the Potency entry in assay [1], in assay [2], in assay [3], in [4], in assay [5] and in assay [6] was “inactive” in each case. Besides, the Potency result in assay [7], in assay [8], in [9], in assay [10], in assay [11] and in assay [13] was “inactive” throughout. Also, the Potency entry in assay [20], in assay [14], in [15], in [16], in assay [17] and in assay [18] was “inactive” each time.
Consider `CCOC(=O)C(c1c(O)c2ccccc2oc1=O)c1c(O)c2ccccc2oc1=O`, for which the Potency entry in assay [1], in assay [2], in assay [3], in assay [4], in assay [5] and in assay [6] was “inactive” throughout. In addition, the Potency result in assay [7], in assay [8], in assay [9], in [10], in assay [11] and in assay [13] was “inactive” each time. Besides, the Potency result in [20], in [14], in assay [15], in assay [16] and in assay [17] was “inactive” each time.
As for `CC(C)N1C(=O)c2ccccc2NS1(=O)=O`, the Potency result in [1], in assay [2], in assay [3], in assay [4], in assay [5] and in assay [6] was “inactive” each time. In addition, the Potency entry in [7], in [8], in assay [9], in assay [10], in [11] and in [13] was “inactive” in each case. In addition, the Potency result in assay [20], in assay [14], in [15], in [16], in assay [17] and in [18] was “inactive” in each case. Besides, the Potency entry in assay [19] is “inactive”.
As to `O=[N+]([O-])c1cccc2ccccc12`, the Potency entry in assay [1], in assay [2], in assay [3], in [4], in assay [5] and in [6] was “inactive” each time. The Potency entry in assay [7], in [8], in assay [9], in assay [10], in assay [11] and in assay [13] was “inactive” throughout. For the same molecule, the Potency entry in assay [20], in assay [14], in [15], in [16], in assay [17] and in assay [18] was “inactive” in each case. Also, in [19], the Potency result is “inactive”.
Turning to `CCC(=O)O[C@H]1CC[C@H]2[C@@H]3CCC4=CC(=O)CC[C@]4(C)[C@H]3CC[C@]12C`, the Potency result in assay [1], in assay [2], in assay [3], in assay [4], in [5] and in assay [6] was “inactive” each time. In addition, the Potency entry in assay [7], in [8], in [9], in assay [10], in assay [11] and in assay [13] was “inactive” in each case. Besides, the Potency result in [14], in [17] and in assay [18] was “inactive” each time. Besides, the Potency in [20] is 5.3 µM (active) and 4.6 µM (active).
As for `CCCCCCCCCCBr`, the Potency entry in assay [1], in assay [2], in assay [3], in assay [4], in assay [5] and in assay [6] was “inactive” throughout. In addition, the Potency entry in [7], in [8], in assay [9], in [10], in assay [11] and in assay [13] was “inactive” in each case. Further, the Potency entry in [20], in [15], in assay [16], in [17] and in assay [18] was “inactive” throughout.
